Measured values taken from PubChem BioAssay (EPA / NIEHS).
More than one record can exist for a structure, and the calls need not agree. The source made the active and inactive calls. How the source made its calls: active means hit-call score of the fitted dose curve at least 0.9, where 1 is the maximum; inactive means score below 0.9.

Experiments:
[1] = APR_HepG2_StressKinase_1hr: Apredica 1-hour HepG2 Assay for Stress Kinase (AID 2282906); details: HepG2 stress kinase (phospho-c-Jun) imaging, actives raise or lower the signal
Summary of the method: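 High-content imaging of phospho-c-Jun immunostaining (with Hoechst nuclear identification) after a 1 h exposure of HepG2 cells to 10 concentrations from 0.39 to 200 uM, final DMSO 0.5%. Fitted bidirectionally against DMSO.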

[2] = APR_HepG2_NuclearSize_24hr: Apredica 24-hour HepG2 Assay for Nuclear Size (AID 2282907); details: high-content imaging, actives raise or lower the signal
Summary of the method: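 Read-out: nuclear diameter from Hoechst 33342 (2 ug/mL) imaging of fixed HepG2 cells, 20x, six fields/well. Compounds ran at 0.39–200 uM for 24 hr, 0.5% DMSO final. Gain or loss was fitted bidirectionally relative to the DMSO baseline.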

[3] = APR_HepG2_CellLoss_24hr: Apredica 24-hour HepG2 Assay for Cell Loss (AID 2282908); details: high-content imaging;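 on AC50: fit in both directions so a hit may be cell loss or gain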
Summary of the method: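 Read-out: Hoechst 33342-stained nuclei counted by automated fluorescence imaging after formaldehyde fixation and Triton permeabilization. Ten concentrations, 0.39 to 200 uM, duplicate wells, 0.5% DMSO final. Gain or loss of signal fitted relative to DMSO baseline.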

[4] = APR_HepG2_MicrotubuleCSK_24hr: Apredica 24-hour HepG2 Assay for Microtubule CSK Stabilty (AID 2282909); details: HepG2 microtubule cytoskeleton imaging, actives raise or lower the signal
Summary of the method: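 Read-out: alpha-tubulin immunofluorescence intensity by automated high-content imaging of fixed HepG2 cells after 24 h compound treatment. Ten concentrations, 0.39 to 200 uM, in duplicate; DMSO 0.5% v/v. Taxol positive control; DMSO-normalized bidirectional curve fitting.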

[5] = APR_HepG2_MitoticArrest_24hr: Apredica 24-hour HepG2 Assay for Mitotic Arrest (AID 2282910); details: high-content imaging, actives raise or lower the signal
Summary of the method: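 Treatment lasted 24 hr in the human HepG2 line at 0.39–200 uM, solvent held at 0.5% DMSO. Fixed cells were stained with Hoechst 33342 and anti-phospho-histone H3, imaged at 20x, and analysed by gain- or loss-of-signal fitting against DMSO.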

[6] = APR_HepG2_MitoMembPot_24hr: Apredica 24-hour HepG2 Assay for Mitochondrial Membrane Potential (AID 2282911); details: imaging, actives raise or lower the signal
Summary of the method: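 Cells are dosed for 24 hr across 0.39 to 200 uM with solvent held at 0.5% DMSO. They are then stained with 250 nM MitoTracker Red CMXRos for 30 min, fixed in 3.7% formaldehyde and imaged.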

[7] = APR_HepG2_MitoMass_24hr: Apredica 24-hour HepG2 Assay for Mitochondrial Mass (AID 2282912); details: high-content imaging, actives raise or lower the signal
Summary of the method: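 HepG2, 24 hr dosing, 10 concentrations 0.39–200 uM in duplicate, DMSO 0.5% final. MitoTracker Red CMXRos 250 nM, 30 min pre-fix; 3.7% formaldehyde fix. Imaging-based fluorescence intensity; gain/loss fit vs DMSO baseline.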

[8] = APR_HepG2_p53Act_24hr: Apredica 24-hour HepG2 Assay for p53 Activation (AID 2282913); details: high-content imaging, actives raise or lower the signal;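 further: p53 protein immunofluorescence averaged per cell in HepG2 with Hoechst nuclei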
Summary of the method: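 Human HepG2 liver cells; 24 hr cpd treatment, 0.39–200 uM, 0.5% DMSO final. Fixed in 3.7% formaldehyde, permeabilized with 0.5% Triton X-100, stained with anti-p53/Cy5 plus Hoechst 33342. Six images per well at 20x; gain or loss vs DMSO.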

[9] = APR_HepG2_P-H2AX_72hr: Apredica 72-hour HepG2 Assay for H2AX Phosphorylation (AID 2282916); details: imaging, actives raise or lower the signal;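 further: phospho-histone H2A.x immunostain intensity per cell marking DNA damage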
Summary of the method: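 Readout: phospho-H2A.x immunofluorescence (FITC secondary) plus Hoechst nuclear stain, high-content imaging at 20x, six fields/well. HepG2, 72 hr compound exposure, 0.39–200 uM, final DMSO 0.5% v/v. Gain or loss fitted relative to DMSO baseline.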

[10] = APR_HepG2_MitoMembPot_72hr: Apredica 72-hour HepG2 Assay for Mitochondrial Membrane Potential (AID 2282917); details: imaging, actives raise or lower the signal
Summary of the method: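 HepG2 cells exposed 72 h to compounds at 0.39–200 uM (0.5% v/v DMSO, duplicates); MitoTracker Red CMXRos 250 nM loaded 30 min before 3.7% formaldehyde fixation, imaged by HCS fluorescence. Bidirectional fit versus DMSO.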

[11] = APR_HepG2_MitoticArrest_72hr: Apredica 72-hour HepG2 Assay for Mitotic Arrest (AID 2282918); details: high-content imaging, actives raise or lower the signal
Summary of the method: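 Read-out is phospho-histone H3 immunofluorescence with Hoechst nuclear segmentation, imaged at 20x. Human HepG2 liver cells received ten concentrations (0.39–200 uM, final DMSO 0.5% v/v) for 72 hr before fixation. Gain or loss of signal was fitted relative to DMSO.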

[12] = APR_HepG2_MicrotubuleCSK_72hr: Apredica 72-hour HepG2 Assay for Microtubule CSK Stabilty (AID 2282919); details: HepG2 microtubule cytoskeleton, high-content imaging, actives raise or lower the signal
Summary of the method: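 Ten-point dosing (0.39–200 uM, 0.5% DMSO) of HepG2 for 72 hr, with taxol as the cytoskeletal positive control. The cells were formaldehyde-fixed and then stained with alpha-tubulin/Cy5 and Hoechst. Imaging at 20x used a −2 um Z offset for tubulin.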

[13] = APR_HepG2_P-H2AX_24hr: Apredica 24-hour HepG2 Assay for H2AX Phosphorylation (AID 2282920); details: high-content imaging, actives raise or lower the signal
Summary of the method: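 HepG2, 24 hr, cpd 0.39–200 uM (10 conc, duplicate), DMSO 0.5% v/v final. Fix 3.7% formaldehyde, Triton X-100 permeabilize, anti-phospho-H2A.x 1:200 + Hoechst 2 ug/mL. Imaged, bidirectional fit vs DMSO.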

[14] = APR_HepG2_StressKinase_24hr: Apredica 24-hour HepG2 Assay for Stress Kinase (AID 2282922); details: HepG2 stress kinase (phospho-c-Jun) imaging, actives raise or lower the signal
Summary of the method: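 After 24 hr compound treatment (up to 200 uM, final DMSO 0.5% v/v), HepG2 cells are fixed and multiplex-labeled; phospho-c-Jun intensity is captured by high-content fluorescence imaging and analyzed relative to DMSO.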

[15] = APR_HepG2_p53Act_72hr: Apredica 72-hour HepG2 Assay for p53 Activation (AID 2282923); details: high-content imaging, actives raise or lower the signal;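 further: average cellular p53 protein immunofluorescence intensity in HepG2 cells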
Summary of the method: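 Readout: p53 immunofluorescence quantified by automated high-content imaging at 20x, six fields per well, nuclei located via Hoechst. Dosing ran 72 hr over ten concentrations from 0.39 to 200 uM; bidirectional curve fitting against DMSO baseline.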

[16] = APR_HepG2_MitoMass_72hr: Apredica 72-hour HepG2 Assay for Mitochondrial Mass (AID 2282924); details: high-content imaging, actives raise or lower the signal;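 further: MitoTracker Red CMXRos stain intensity per cell imaged as mitochondrial mass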
Summary of the method: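 Steps: treat HepG2 72 hr (0.39–200 uM, duplicate wells); load MitoTracker Red CMXRos, 250 nM, 30 min; fix with 3.7% formaldehyde, permeabilise with 0.5% Triton X-100; capture images, nuclei via Hoechst 33342; fit bidirectionally against DMSO.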

[17] = APR_HepG2_CellCycleArrest_24hr: Apredica 24-hour HepG2 Assay for Cell Cycle Arrest (AID 2282905); details: imaging, actives raise or lower the signal;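 further: cell cycle arrest scored as ratio of 2N to 4N nuclear DNA content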
Summary of the method: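 Readout: Hoechst 33342 nuclear DNA content by high-content fluorescent imaging, six images/well, 20x. Human HepG2 liver cells, 24 hr compound exposure, 0.39–200 uM, final DMSO 0.5% v/v. Gain or loss fitted relative to DMSO baseline.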

[18] = APR_HepG2_CellLoss_72hr: Apredica 72-hour HepG2 Assay for Cell Loss (AID 2282915); details: high-content imaging
Summary of the method: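 HepG2 cells were exposed for 72 hr to compounds at 0.39–200 uM (ten concentrations, duplicate) in 0.5% v/v final DMSO. Nuclei were stained with Hoechst 33342 after 3.7% formaldehyde fixation, imaged at 20x, and counted; fits bidirectional versus DMSO.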

[19] = APR_HepG2_CellCycleArrest_72hr: Apredica 72-hour HepG2 Assay for Cell Cycle Arrest (AID 2282914); details: high-content imaging, actives raise or lower the signal
Summary of the method: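 Read-out is Hoechst-stained nuclear DNA content measured by automated fluorescence imaging (20x, six images per well), fitted in both directions relative to DMSO. Human HepG2 liver cells received 0.39–200 uM compound for 72 hr at 0.5% v/v DMSO.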

[20] = APR_HepG2_StressKinase_72hr: Apredica 72-hour HepG2 Assay for Stress Kinase (AID 2282921); details: HepG2 stress kinase (phospho-c-Jun) imaging, actives raise or lower the signal
Summary of the method: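 Phospho-c-Jun immunofluorescence measured by high-content imaging at 20x, six fields per well; bidirectional curve fitting against DMSO as baseline. Dosing: 0.39–200 uM, 72 h, 0.5% DMSO final.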

Measured: AC50

COC(=O)C(C)Oc1ccc(Oc2ccc(Cl)cc2Cl)cc1 (configuration not stated)
inactive: [1] | [2] | [3] | [4] | [5] | [6] | [7] | [8] | [9] | [10] | [11] | [12] | [13] | [14] | [15] | [16]
active: [6] 129 µM

CCc1nn(C)c(C(=O)NCc2ccc(C(C)(C)C)cc2)c1Cl
active: [1] 9.39 µM | [3] 86.9 µM | [4] 19.8 µM | [18] 20.7 µM | [12] 0.0488 µM | [13] 100 µM
not listed: [19] | [20]
inactive: all other assays above

COc1nc(NC(C)C)nc(NC(C)C)n1
not listed: [15] | [17] | [18]
inactive: all other assays above

C=CC1(C)OC(=O)N(c2cc(Cl)cc(Cl)c2)C1=O (configuration not stated)
not listed: [15] | [18] | [19] | [20]
inactive: all other assays above

O=C(Nc1ccccc1)Nc1ccnc(Cl)c1
active: [3] 84.3 µM | [4] 84.5 µM | [7] 108 µM | [19] 37.2 µM | [10] 3.46 µM | [12] 32.5 µM
not listed: [15] | [17] | [18] | [20]
inactive: all other assays above

CN(C)C(=S)SSC(=S)N(C)C
active: [1] 3.07 µM | [3] 2.3 µM | [4] 17.6 µM | [9] 0.0895 µM | [11] 19.8 µM | [12] 3.39 µM | [13] 1.78 µM
not listed: [15] | [17] | [18] | [19]
inactive: all other assays above

CC1COC(Cn2cncn2)(c2ccc(Oc3ccc(Cl)cc3)cc2Cl)O1 (configuration not stated)
active: [3] 94.7 µM | [5] 94.4 µM | [6] 105 µM | [10] 52.6 µM | [12] 32.6 µM | [16] 60.6 µM
not listed: [15] | [17] | [18] | [19]
inactive: all other assays above

COP(=S)(OC)Oc1nc(Cl)c(Cl)cc1Cl
active: [18] 151 µM
not listed: [15] | [17] | [19] | [20]
inactive: all other assays above

CCCCC(CC)COC(=O)c1ccccc1C(=O)OCC(CC)CCCC (configuration not stated)
not listed: [15] | [17] | [18] | [19]
inactive: all other assays above

COc1nc(C)nc(NC(=O)NS(=O)(=O)c2ccccc2CCC(F)(F)F)n1
not listed: [15] | [17] | [18] | [20]
inactive: all other assays above

CCOP(=S)(OCC)SCn1c(=O)oc2cc(Cl)ccc21
active: [12] 99.8 µM
not listed: [15] | [17] | [18] | [19] | [20]
inactive: all other assays above

COC(=O)C=C(C)OP(=O)(OC)OC
not listed: [17] | [18] | [19] | [20]
inactive: all other assays above

CCCCNC(=O)n1c(NC(=O)OC)nc2ccccc21
active: [3] 12.4 µM | [18] 8.47 µM | [13] 23.6 µM | [14] 45.6 µM | [16] 13 µM
not listed: [17] | [19] | [20]
inactive: all other assays above

O=C(O)c1nc(Cl)ccc1Cl
not listed: [15] | [17] | [18] | [19] | [20]
inactive: all other assays above

CNC(=O)ON=CC(C)(C)SC
not listed: [15] | [17] | [18] | [19] | [20]
inactive: all other assays above
